Compound activity deposited in PubChem by The Scripps Research Institute Molecular Screening Center.
The list is not random: actives were taken first. Their share in the collection is about 3.4%.
PLCg1 inh: PLC-gamma1 enzyme inhibitors, primary screen, biochemical, fluorescence, purified enzyme | inhibition, % at 12.2 µM | 1-phosphatidylinositol 4,5-bisphosphate phosphodiesterase gamma-1 (Homo sapiens), P19174 | fluorogenic substrate | 370,000 compounds, 0.84% hits | AID 720700, 2013; in the data active = inhibition above about 9.5%
KLK7 zymogen act: proKLK7 zymogen activators, primary screen, biochemical, fluorescence intensity. Kallikrein-7 (Homo sapiens), P49862. purified proKLK7, EDANS-DABCYL substrate fluorescence; 100% is mature enzyme control, 0% vehicle. activation, % at 7 µM. 370,000 compounds, 0.9% hits;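 active = activation above the mean of all tested compounds plus 3 SD, computed per campaign excluding outliers beyond control limits, cut at about 13% in these data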
ADAM17 inh: ADAM17 inhibitors, primary screen, biochemical, QFRET; Disintegrin and metalloproteinase domain-containing protein 17 (Homo sapiens), P78536; recombinant ADAM17, EDANS/DABCYL FRET peptide cleavage; inhibition, % at 6.95 µM; 370,000 compounds, 0.83% hits;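 active = inhibition above the mean of compounds lying between control limits plus 3 SD, set per campaign, cut at about 8.5% in these data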
sPLA2-III inh: human group III sPLA2 inhibitors, primary screen, biochemical, QFRET, BODIPY PC-A2 liposome substrate. QFRET BODIPY PC-A2 liposome hydrolysis, fluorescence. inhibition, % at 12.2 µM. 370,000 compounds, 0.56% hits;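 active = inhibition above mean plus 3 SD of compounds lying within the high and low control bounds, cut at about 19% in these data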
PLC-beta3 inh: human PLC-beta3 inhibitors, primary screen, biochemical, fluorescence; 1-phosphatidylinositol 4,5-bisphosphate phosphodiesterase beta-3 (Homo sapiens), Q01970; Purified PLC-beta3, fluorogenic substrate; inhibition, % at 12.2 µM; 370,000 compounds, 0.18% hits; AID 720704, 2013; in the data active = inhibition above about 11%
ADAM10 inh: human ADAM10 inhibitors, primary screen, biochemical, QFRET, HTS; inhibition, % at 7 µM; Disintegrin and metalloproteinase domain-containing protein 10 (Homo sapiens), O14672; recombinant ADAM10, EDANS/DABCYL FRET peptide cleavage, 3 h; 370,000 compounds, 0.62% hits;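 active = inhibition above a per-campaign cutoff equal to the mean of compounds falling between control-based bounds plus 3 SD, cut at about 20% in these data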
Target sequence (O14672 214-748 limits assumed): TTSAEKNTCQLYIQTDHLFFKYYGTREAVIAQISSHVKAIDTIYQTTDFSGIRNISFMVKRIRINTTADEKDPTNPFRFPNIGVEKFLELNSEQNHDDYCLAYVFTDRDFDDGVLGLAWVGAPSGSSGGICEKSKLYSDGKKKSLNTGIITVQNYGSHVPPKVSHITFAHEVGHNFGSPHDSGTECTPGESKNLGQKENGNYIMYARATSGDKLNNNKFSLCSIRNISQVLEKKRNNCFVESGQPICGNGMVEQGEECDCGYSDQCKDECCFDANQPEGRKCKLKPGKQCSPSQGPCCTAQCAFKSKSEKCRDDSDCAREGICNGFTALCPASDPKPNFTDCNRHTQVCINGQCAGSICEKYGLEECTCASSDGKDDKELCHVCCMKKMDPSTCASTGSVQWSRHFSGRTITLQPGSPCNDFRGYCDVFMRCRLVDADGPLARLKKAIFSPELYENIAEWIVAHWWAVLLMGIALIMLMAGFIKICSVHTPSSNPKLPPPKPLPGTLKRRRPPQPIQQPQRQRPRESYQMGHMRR
proKLK7 act conf: proKLK7 zymogen activators, confirmation, biochemical, fluorescence intensity, triplicate; activation, % at 7 µM; shares compounds with KLK7 zymogen act; purified proKLK7, EDANS-DABCYL substrate fluorescence; scaled: vehicle 0, mature enzyme 100; AID 686949, 2013; 3,200 compounds, 68% hits;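 active = activation, as change over the incubation, above the mean of all tested compounds plus 3 SD, cut at about 13% in these data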
EDANS-DABCYL int: EDANS-DABCYL substrate optical interference, artefact control for kallikrein-7 zymogen activator project, biochemical, fluorescence intensity, high throughput; shares compounds with KLK7 zymogen act; no enzyme, 4 h; solvent 0%, active enzyme control 100%; activation, % at 7 µM; 3,200 compounds, 80% hits;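 active = activation above the all-compound mean plus 3 SD, ignoring values outside control-based bounds, cut at about 4.8% in these data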;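 also: value is the 4 h activation minus the activation read at time zero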
K7 EDANS ctr: counter-screen for kallikrein-7 activators: EDANS-DABCYL interference, dose response | shares compounds with KLK7 zymogen act | EDANS-DABCYL peptide fluorescence interference, no enzyme | EC50, µM | 250 compounds, 20% hits | AID 720493;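 active = compounds that raise the fluorescence signal in this interference counterscreen, with EC50 at or below 10 µM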;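 also: intact quenched peptide substrate alone read at 355 nm excitation and 520 nm emission; signal is fluorescence gain from T0 to T4 after four hours at room temperature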
Each line names hits and unclear results; the compound was inactive in the other large screens (follow-up assays come after a bar, where shown).

Oc1ccccc1-c1n[nH]c(=S)n1Cc1ccccc1	none
Cc1cccn2c(=O)c3cc(C(=O)NCc4ccco4)c(=N)n(C(C)C)c3nc12	KLK7 zymogen act 26 | proKLK7 act conf inactive | EDANS-DABCYL int inactive
Cc1csc(NC(=O)CSC2=NS(=O)(=O)c3ccccc3N2)n1	none
COc1cccc(C#Cc2ccc3c(c2)O[C@H](CN(C)C)[C@@H](C)CN([C@@H](C)CO)S3(=O)=O)c1	none
COc1ccc(CCN(C)C2CCCN(S(=O)(=O)c3ccccc3F)C2)cc1OC (stereo not drawn)	none
Cc1cc2[nH]c(=O)c(=O)[nH]c2cc1S(=O)(=O)NCc1ccccc1	KLK7 zymogen act 22.6 | proKLK7 act conf inactive | EDANS-DABCYL int 6.0
COc1cc2c(cc1OC)C(c1cc(OC)c(OC)c(OC)c1)C1(O)C(=O)OCC1(O)C2 (stereo not drawn)	KLK7 zymogen act 56.6 | proKLK7 act conf inactive | EDANS-DABCYL int inactive
CCN1CCN(Cc2c(O)ccc3c(=O)c(-c4ccccc4OC)coc23)CC1	KLK7 zymogen act 50.4 | proKLK7 act conf 73.3 | EDANS-DABCYL int 78.2
CCCCOCCCNC(=O)C[C@H]1C[C@@]2(C(=O)OC)C(=C[C@H](C(C)C)O[C@@H]2C2CC2)N(Cc2ccc(Cl)cc2Cl)C1=O	none
CC(O)(c1ccc(F)c(F)c1)c1nc(-c2csc3ccccc23)cs1 (stereo not drawn)	none
CC(=O)Nc1ccc2nc(-c3cccs3)[nH]c2c1	KLK7 zymogen act 16 | proKLK7 act conf 36 | EDANS-DABCYL int 28 | K7 EDANS ctr 8.2
COc1ccc(-c2csc(C(O)c3ccc(OC)cc3)n2)cc1 (stereo not drawn)	none
COc1cc(OC)c2c(C)cc(=O)oc2c1	KLK7 zymogen act 32.4 | proKLK7 act conf 37.7 | EDANS-DABCYL int 48.0
O=C(OCCC1Oc2cccnc2NC1=O)c1ccc(F)cc1 (stereo not drawn)	none
COc1cc(C(O)c2nc(-c3cccs3)cs2)ccc1F (stereo not drawn)	none
COc1ccc(OC)c(C(=O)NC(CC(N)=O)c2ccc(NC(C)C)c([N+](=O)[O-])c2)c1 (stereo not drawn)	none
COC(=O)C1=CN(Cc2ccc(OC)c(OC)c2)C=C(C(=O)OC)C1c1cccc(OC)c1OC	none
Cc1cc(C(=O)COc2ccc3ccc(=O)oc3c2)c(C)n1C	KLK7 zymogen act 138 | proKLK7 act conf 79 | EDANS-DABCYL int 85
Cc1cc2[nH]c(=O)c(=O)[nH]c2cc1S(=O)(=O)NC1CCC(C)CC1 (stereo not drawn)	KLK7 zymogen act 14.8 | proKLK7 act conf inactive | EDANS-DABCYL int 4.1
Cc1ccc(NC(=O)COC(=O)/C=C/c2cccs2)cc1	none
C[C@@H]1CN([C@@H](C)CO)C(=O)CCCn2nncc2CO[C@H]1CN(C)C(=O)Nc1ccc(N2CCN(C)CC2)cc1	none
COc1ccc(Nc2nc(N)nc(CSC(=S)N3CCCCC3)n2)cc1	none
COc1ccc(C(=O)N[C@H]2CC[C@@]34CCCN3C(=O)CCC[C@H]4[C@H]2C)cc1	none (no result: KLK7 zymogen act)
C#CCN(Cc1ccco1)C(=O)c1nnc2c3ccccc3n(S(=O)(=O)c3ccccc3)c2n1	none
O=C(CSc1c(F)c(F)cc(F)c1F)Nc1ccc(C2SCCS2)cc1	none
COCCNC(=S)NCCCNc1nc2cc3c(cc2cc1C#N)OCO3	KLK7 zymogen act 25.2 | proKLK7 act conf 14.4 | EDANS-DABCYL int 19.0
COC(=O)COc1ccc2cc(-c3ccccc3)c(=O)oc2c1	KLK7 zymogen act 102 | proKLK7 act conf 68 | EDANS-DABCYL int 66
Nc1c(Cl)cc(Cl)cc1C(=O)OCC(=O)N1CCCC1	KLK7 zymogen act 13 | proKLK7 act conf 18 | EDANS-DABCYL int 15 | K7 EDANS ctr inactive
O=C(c1cnn2c(C(F)(F)F)cc(-c3cccs3)nc12)N1CCN(C(c2ccccc2)c2ccccc2)CC1	none
COc1cc(/C=C/C(=O)Nc2nc3ccc(S(=O)(=O)NC(C)C)cc3s2)cc(OC)c1OC	KLK7 zymogen act 15 | proKLK7 act conf 59 | EDANS-DABCYL int 63
COc1ccc(-c2cc3nnc(-c4ccccc4)nc3s2)cc1	none
CCc1c(C)c2cc(Cl)c(O)c(CN(CC)CC)c2oc1=O	KLK7 zymogen act 53.0 | proKLK7 act conf 73.3 | EDANS-DABCYL int 83.2
Cc1cccc(N2C(=O)SC(N(C)c3ccccc3)C2=O)c1 (stereo not drawn)	none
O=C(NCC1(N2CCCCC2)CCCCC1)C1CC(=O)N(c2ccc3c(c2)OCCO3)C1 (stereo not drawn)	none
COc1ccc(-c2cc3ccc(O)cc3oc2=O)cc1	KLK7 zymogen act 53 | proKLK7 act conf 75 | EDANS-DABCYL int 74
CC(=O)Oc1ccc2c(C)c(CC(=O)N3CCN(C(=O)C4COc5ccccc5O4)CC3)c(=O)oc2c1C (stereo not drawn)	KLK7 zymogen act 154.7 | proKLK7 act conf 343.6 | EDANS-DABCYL int 368.1
COc1ccc(-c2c(Cc3ccccc3)nc(NC(=O)c3ccccc3)n2Cc2ccccc2)cc1	none
CC(O)[C@H]1CNCCN1CCc1cccc(F)c1 (stereo partly drawn)	none
CC(=O)N1CC=C2C(C#N)=C(N)C(C#N)(C#N)[C@H](c3ccoc3)[C@H]2C1	KLK7 zymogen act 16 | proKLK7 act conf 16 | EDANS-DABCYL int 17
COc1ccc2c(c1)CCC1(C)CC(=O)C(Br)=C21 (stereo not drawn)	KLK7 zymogen act 124 | proKLK7 act conf 71 | EDANS-DABCYL int 76
O=C1/C(=C/c2ccco2)Oc2c1ccc(O)c2CN1CCCCC1	KLK7 zymogen act 13.7 | proKLK7 act conf 66.5 | EDANS-DABCYL int 73.1
CCc1cc(=O)oc2cc(C)cc(OCC(=O)N3CCC(C(=O)O)CC3)c12	KLK7 zymogen act 16 | proKLK7 act conf 19 | EDANS-DABCYL int 19
CC(C)=NOc1nc(N2CCOCC2)nc(N2CCOCC2)n1	none
CC1CCN(S(=O)(=O)c2ccc(NC(=O)C3CCN(C(=O)c4ccco4)CC3)cc2)CC1	none
